Compounds without any hit were thinned out: in the full panel of roughly 83,000, 20% have a hit.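 96-well plates, one dose, 48 hours. Percent growth reported; active if below 10.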 A number with no mark means an inactive call. Active and inactive are the calls of the source.
Tests used:
Assay in all cases: NCI-60 one-dose screen, 48 h (100 = growth as untreated, 0 = no growth, -100 = all killed)
Conditions in all cases: 10 µM
[1] = system: NCI-H23 lung
[2] = system: NCI-H226 lung
[3] = system: NCI-H322M lung
[4] = system: HOP-62 NSCLC
[5] = system: NCI-H460 lung
[6] = system: NCI-H522 lung
[7] = system: A549/ATCC NSCLC
[8] = system: 786-0 renal
[9] = system: COLO 205 colon
[10] = system: DU-145 prostate
[11] = system: K-562 leukemia
[12] = system: MALME-3M melanoma
[13] = system: MDA-MB-231 breast
[14] = system: RXF 393 renal
[15] = system: SF-268 CNS
[16] = system: SF-295 CNS
[17] = system: SF-539 CNS
[18] = system: UACC-257 melanoma
[19] = system: M14 melanoma
[20] = system: HCT-15 colon

| SMILES | growth [1] | growth [2] | growth [3] | growth [4] | growth [5] | growth [6] | growth [7] | growth [8] | growth [9] | growth [10] | growth [11] | growth [12] | growth [13] | growth [14] | growth [15] | growth [16] | growth [17] | growth [18] | growth [19] | growth [20] |
| --- | --- | --- | --- | --- | --- | --- | --- | --- | --- | --- | --- | --- | --- | --- | --- | --- | --- | --- | --- | --- |
| O=C(Nc1ccc(CN2CCc3nc4cc(O)c(O)cc4cc32)cc1)c1ccc(Cl)c(Cl)c1 | 105% | 78.7% | 94% | 107% | 102% | 101% | 111% | 104% | 99.4% | 104% | 115% | 93% | 103% | 89.4% | 96.6% | 101% | 94.2% | 103% | 98.4% | 101% |
| O=C(Nc1nc(-c2ccccc2Cl)cs1)c1cc(-c2ccc(Cl)cc2)nc2ccc(Cl)cc12 | 28.8% | 72.7% | 90.8% | 28.5% | 96.3% | 57.8% | 92.7% | 23.5% | 94.3% | 32% | 14.8% | 41.5% | 22% | 88.8% | 28.3% | 89.4% | -5.27% (active) | 66.8% | -2.68% (active) | 8.89% (active) |
| N#Cc1c(C#N)c(SSc2c(C#N)c(C#N)c(N)n2-c2ccccc2)n(-c2ccccc2)c1N | 94.8% | 101% | 108% | 109% | 120% | 67.3% | 112% | 101% | 97.4% | 115% | -17.7% (active) | 95.1% | 100% | 98.8% | 112% | 115% | 103% | 103% | 115% | 102% |
| CCN(CC)CCNC(=O)c1ccc(NC(C)=O)cc1 | 94.5% | 110% | 105% | 103% | 113% | 111% | 98.5% | 108% | 112% | 119% | 99.2% | 103% | 91.8% | 109% | 109% | 104% | 107% | 117% | 109% | 101% |
| CN(C)N=Nc1nn(C(=O)Nc2ccc(Cc3ccccc3)cc2)c2ccccc12 | 61% | 69.2% | 81.3% | 70.6% | 11.4% | 42.3% | 31.5% | 49.9% | -53.4% (active) | 60.8% | 18.4% | 53.8% | 58.2% | 94.8% | 63.5% | 9.64% (active) | 4.93% (active) | 29.3% | 20.4% | 36.2% |
| CC[C@H](C)C(=O)O[C@H]1CCC=C2C=C[C@H](C)C(CCC3C[C@@H](O)CC(=O)O3)[C@H]21 (stereo not given in full) | 64.4% | 76.8% | 44.6% | 87% | 92.9% | 23% | 97.2% | 84.8% | 89% | 110% | 71.5% | 89.1% | 2.32% (active) | 70.2% | 33.8% | 8.14% (active) | 85.8% | 75.2% | 61.7% | 55.8% |
| Cn1c([N+](=O)[O-])cnc1/C=C1\Oc2ccc(Cl)cc2C1=O | -12.7% (active) | -27.2% (active) | 11.4% | -17.2% (active) | -44.3% (active) | -50.3% (active) | -40.9% (active) | -23.2% (active) | -41.6% (active) | -17.1% (active) | 1.86% (active) | -55% (active) | -22.5% (active) | -70.5% (active) | -32.1% (active) | -17.3% (active) | -50.3% (active) | -41.7% (active) | -33% (active) | -8.74% (active) |
| COc1ccc(/C=C2/CN(C(=O)c3ccccc3F)C/C(=C\c3ccc(OC)cc3)C2=O)cc1 | 73.6% | 57.8% | 82.9% | 75.8% | 94% | 38.3% | 63.2% | 56.9% | 59.1% | 42.1% | 2.77% (active) | 62.1% | 70.5% | 12.5% | 51.5% | 50.1% | 93.1% | 71.2% | 1.05% (active) | 18.2% |

Source: PubChem BioAssay (NCI)
